Over roughly 9,900 sequences, “r (bound/input frequency ratio)” has its median near 0.7; the highest 2% begin near 6.5. The full list was thinned out, with the highest values kept by preference.
B1: ENSMUSG00000031028.174|Tub|17:22 (ssRNA)
RNA: GGGAGUUCUACAGUCCGACGAUCGCUUCGAUAUCCGCAUGCUAAGAGGUAGCGGACCUCACACACGUUCACCAACAGCAAUGCUGAUCCCUGAGUAUAGGGCACAUGUCUCUUGGUUACCUCACUGGUUAAUGGCAGAGUUGAGAACCUCAAAUUCUUUUGUUCCUACUGUUGCCCAGAAACUAGACUCUCUGACCUGCUAGGGUCUAUUCUGCAUGUCCUUUCUCUUCCCAGUUCCAGAGAUGAAACCCCUCCGAGUUAAUGUAUAAGGUUGGAAACCUUUCAGUAGGGAAUCAGGCAGUUCCUCUUGCGGUCGCACUAGUGUGGAAUUCUCGGGUGUCAAGG
B2: ENSMUSG00000029028.255|Lrrc47 (ssRNA)
RNA: GGGAGUUCUACAGUCCGACGAUCGCUUCGAUAUCCGCAUGCUAGCUCACAGGUCCCUUUGAGUGGCUGUGGCAAGUACUCACCUACUAAGUGUUUAGGGUGGAGCUAUCCUGUGCUCACCCUGUCUCCCCCCAGUUCCUGCUGUUCCCUCCAGCCCAGCCCAGCCCAGGUGUGAGAUUCAUUGAGAUUUUUGAAACUGUUUUUACAGAUUCAAGCAGAACGCCUCUUUGUUCUAAUAAAAACCCUUGGUAACGACAUCUCUGCAUCAGCAGCCUUAGCACAUGCGUCUCCCAGGACAGUGUUGCUCUUGCGGUCGCACUAGUGUGGAAUUCUCGGGUGUCAAGG
B3: ENSMUSG00000029636.271|Wasf3|45:50 (ssRNA)
RNA: GGGAGUUCUACAGUCCGACGAUCGCUUCGAUAUCCGCAUGCUAAGUGAAAGCCCAUGUGCAAGCCCCUCCCUACGCCCUGCUUUGGCCACACACUGAGUGCUCUGUGCUGCGCCAUGGCCAUCCUGGAGCCUGCGCACACGUGGCCGCUGCUGUGACUCGCUGUCCUUGGUAAUUGGUGAGAGGCUUUUUCUUUCUUUCUCAGUUCUGCUUUUCCACACUGAGACCCACCAUGUUGACAUCAUCCUCGCGACGUUGACAUUUGAGCCUUUUGUUCUGUCUCCCAUGUGCCCUGUAGAACCCAGCUCUUGCGGUCGCACUAGUGUGGAAUUCUCGGGUGUCAAGG
B4: ENSMUSG00000022095.272|Fam160b2|13:33;80:84;216:221 (ssRNA)
RNA: GGGAGUUCUACAGUCCGACGAUCGCUUCGAUAUCCGCAUGCUAGAAUGAAUGUGACACACACACACACACACACACAGAGAGAGAGAGAGAGAGAGAGAGCUGUGAGUACACAUGGGUGCUGCACACGGACAGGAGCAGAUCUUGGUGGAGUGGGUCUACACUUGAGAUUUGUACUCGUUUGAGAGGCUGGGCAAUACUCAAUGCACUUUGGCAUUUGCAUGGUGUCUUCACAACAGCACAGCAAUAAACAUUGUGAUACACACGACAUGCUGACUCUCCCCAGUCUGCUUUUCUUUUCCCCACUCUUGCGGUCGCACUAGUGUGGAAUUCUCGGGUGUCAAGG
B5: ENSMUSG00000022095.270|Fam160b2|25:45;92:96;228:233 (ssRNA)
RNA: GGGAGUUCUACAGUCCGACGAUCGCUUCGAUAUCCGCAUGCUAAGAGCGAGCUAUGAAUGAAUGUGACACACACACACACACACACACAGAGAGAGAGAGAGAGAGAGAGAGCUGUGAGUACACAUGGGUGCUGCACACGGACAGGAGCAGAUCUUGGUGGAGUGGGUCUACACUUGAGAUUUGUACUCGUUUGAGAGGCUGGGCAAUACUCAAUGCACUUUGGCAUUUGCAUGGUGUCUUCACAACAGCACAGCAAUAAACAUUGUGAUACACACGACAUGCUGACUCUCCCCAGUCUGCUUCUCUUGCGGUCGCACUAGUGUGGAAUUCUCGGGUGUCAAGG
B6: ENSMUSG00000022095.273|Fam160b2 (ssRNA)
RNA: GGGAGUUCUACAGUCCGACGAUCGCUUCGAUAUCCGCAUGCUAAUGUGAGUGUGUGUGUGUGUGUGUGUGAGAGAGAGAGAGAGAGAGAGAGAGCUGUGAGUACACAUGGGUGCUGGUGUGGGACAGGAGCAGAUCUUGGUGGAGUGGGUCUACACUUGAGAUUUGUACUCGUUUGAGAGGCUGGGCAAUACUCAAUGCACUUUGGCAUUUGCAUGGUGUCUUCACAACAGCACAGCAAUAAACAUUGUGAUUGUGUGGACAUGCUGACUCUCCCCAGUCUGCUUUUCUUUUCCCCAAGCUUUCUCUUGCGGUCGCACUAGUGUGGAAUUCUCGGGUGUCAAGG
B7: ENSMUSG00000022095.268|Fam160b2|37:57;104:108;240:245 (ssRNA)
RNA: GGGAGUUCUACAGUCCGACGAUCGCUUCGAUAUCCGCAUGCUAAGAGAGAGAGAGAGAGCGAGCUAUGAAUGAAUGUGACACACACACACACACACACACAGAGAGAGAGAGAGAGAGAGAGAGCUGUGAGUACACAUGGGUGCUGCACACGGACAGGAGCAGAUCUUGGUGGAGUGGGUCUACACUUGAGAUUUGUACUCGUUUGAGAGGCUGGGCAAUACUCAAUGCACUUUGGCAUUUGCAUGGUGUCUUCACAACAGCACAGCAAUAAACAUUGUGAUACACACGACAUGCUGACUCUCCUCUUGCGGUCGCACUAGUGUGGAAUUCUCGGGUGUCAAGG
B8: ENSMUSG00000022095.272|Fam160b2 (ssRNA)
RNA: GGGAGUUCUACAGUCCGACGAUCGCUUCGAUAUCCGCAUGCUAGAAUGAAUGUGAGUGUGUGUGUGUGUGUGUGUGAGAGAGAGAGAGAGAGAGAGAGAGCUGUGAGUACACAUGGGUGCUGGUGUGGGACAGGAGCAGAUCUUGGUGGAGUGGGUCUACACUUGAGAUUUGUACUCGUUUGAGAGGCUGGGCAAUACUCAAUGCACUUUGGCAUUUGCAUGGUGUCUUCACAACAGCACAGCAAUAAACAUUGUGAUUGUGUGGACAUGCUGACUCUCCCCAGUCUGCUUUUCUUUUCCCCACUCUUGCGGUCGCACUAGUGUGGAAUUCUCGGGUGUCAAGG
B9: ENSMUSG00000022095.268|Fam160b2 (ssRNA)
RNA: GGGAGUUCUACAGUCCGACGAUCGCUUCGAUAUCCGCAUGCUAAGAGAGAGAGAGAGAGCGAGCUAUGAAUGAAUGUGAGUGUGUGUGUGUGUGUGUGUGAGAGAGAGAGAGAGAGAGAGAGAGCUGUGAGUACACAUGGGUGCUGGUGUGGGACAGGAGCAGAUCUUGGUGGAGUGGGUCUACACUUGAGAUUUGUACUCGUUUGAGAGGCUGGGCAAUACUCAAUGCACUUUGGCAUUUGCAUGGUGUCUUCACAACAGCACAGCAAUAAACAUUGUGAUUGUGUGGACAUGCUGACUCUCCUCUUGCGGUCGCACUAGUGUGGAAUUCUCGGGUGUCAAGG
B10: ENSMUSG00000022095.269|Fam160b2 (ssRNA)
RNA: GGGAGUUCUACAGUCCGACGAUCGCUUCGAUAUCCGCAUGCUAAGAGAGAGAGCGAGCUAUGAAUGAAUGUGAGUGUGUGUGUGUGUGUGUGUGAGAGAGAGAGAGAGAGAGAGAGAGCUGUGAGUACACAUGGGUGCUGGUGUGGGACAGGAGCAGAUCUUGGUGGAGUGGGUCUACACUUGAGAUUUGUACUCGUUUGAGAGGCUGGGCAAUACUCAAUGCACUUUGGCAUUUGCAUGGUGUCUUCACAACAGCACAGCAAUAAACAUUGUGAUUGUGUGGACAUGCUGACUCUCCCCAGUCUCUUGCGGUCGCACUAGUGUGGAAUUCUCGGGUGUCAAGG
B11: ENSMUSG00000022095.266|Fam160b2|1:10;49:69;116:120;252:257 (ssRNA)
RNA: GGGAGUUCUACAGUCCGACGAUCGCUUCGAUAUCCGCAUGCUAACACACACACAGAGAGAGAGAGAGAGAGCGAGCUAUGAAUGAAUGUGACACACACACACACACACACACAGAGAGAGAGAGAGAGAGAGAGAGCUGUGAGUACACAUGGGUGCUGCACACGGACAGGAGCAGAUCUUGGUGGAGUGGGUCUACACUUGAGAUUUGUACUCGUUUGAGAGGCUGGGCAAUACUCAAUGCACUUUGGCAUUUGCAUGGUGUCUUCACAACAGCACAGCAAUAAACAUUGUGAUACACACGACCUCUUGCGGUCGCACUAGUGUGGAAUUCUCGGGUGUCAAGG
B12: ENSMUSG00000022095.271|Fam160b2|19:39;86:90;222:227 (ssRNA)
RNA: GGGAGUUCUACAGUCCGACGAUCGCUUCGAUAUCCGCAUGCUAAGCUAUGAAUGAAUGUGACACACACACACACACACACACAGAGAGAGAGAGAGAGAGAGAGAGCUGUGAGUACACAUGGGUGCUGCACACGGACAGGAGCAGAUCUUGGUGGAGUGGGUCUACACUUGAGAUUUGUACUCGUUUGAGAGGCUGGGCAAUACUCAAUGCACUUUGGCAUUUGCAUGGUGUCUUCACAACAGCACAGCAAUAAACAUUGUGAUACACACGACAUGCUGACUCUCCCCAGUCUGCUUUUCUUUCUCUUGCGGUCGCACUAGUGUGGAAUUCUCGGGUGUCAAGG
B13: ENSMUSG00000022095.270|Fam160b2 (ssRNA)
RNA: GGGAGUUCUACAGUCCGACGAUCGCUUCGAUAUCCGCAUGCUAAGAGCGAGCUAUGAAUGAAUGUGAGUGUGUGUGUGUGUGUGUGUGAGAGAGAGAGAGAGAGAGAGAGAGCUGUGAGUACACAUGGGUGCUGGUGUGGGACAGGAGCAGAUCUUGGUGGAGUGGGUCUACACUUGAGAUUUGUACUCGUUUGAGAGGCUGGGCAAUACUCAAUGCACUUUGGCAUUUGCAUGGUGUCUUCACAACAGCACAGCAAUAAACAUUGUGAUUGUGUGGACAUGCUGACUCUCCCCAGUCUGCUUCUCUUGCGGUCGCACUAGUGUGGAAUUCUCGGGUGUCAAGG
B14: ENSMUSG00000022095.269|Fam160b2|31:51;98:102;234:239 (ssRNA)
RNA: GGGAGUUCUACAGUCCGACGAUCGCUUCGAUAUCCGCAUGCUAAGAGAGAGAGCGAGCUAUGAAUGAAUGUGACACACACACACACACACACACAGAGAGAGAGAGAGAGAGAGAGAGCUGUGAGUACACAUGGGUGCUGCACACGGACAGGAGCAGAUCUUGGUGGAGUGGGUCUACACUUGAGAUUUGUACUCGUUUGAGAGGCUGGGCAAUACUCAAUGCACUUUGGCAUUUGCAUGGUGUCUUCACAACAGCACAGCAAUAAACAUUGUGAUACACACGACAUGCUGACUCUCCCCAGUCUCUUGCGGUCGCACUAGUGUGGAAUUCUCGGGUGUCAAGG
B15: ENSMUSG00000022095.271|Fam160b2 (ssRNA)
RNA: GGGAGUUCUACAGUCCGACGAUCGCUUCGAUAUCCGCAUGCUAAGCUAUGAAUGAAUGUGAGUGUGUGUGUGUGUGUGUGUGAGAGAGAGAGAGAGAGAGAGAGAGCUGUGAGUACACAUGGGUGCUGGUGUGGGACAGGAGCAGAUCUUGGUGGAGUGGGUCUACACUUGAGAUUUGUACUCGUUUGAGAGGCUGGGCAAUACUCAAUGCACUUUGGCAUUUGCAUGGUGUCUUCACAACAGCACAGCAAUAAACAUUGUGAUUGUGUGGACAUGCUGACUCUCCCCAGUCUGCUUUUCUUUCUCUUGCGGUCGCACUAGUGUGGAAUUCUCGGGUGUCAAGG

Molecular target: TDP-43 (Homo sapiens, UniProt Q13148 1-414)
Assay: RNA Bind-n-Seq with designed 260-mer pool; 25 mM Tris-HCl, 150 mM KCl, 3 mM MgCl2, BSA (printed 500 mg/mL), 20 units/mL SUPERase IN; pH not stated; 500 nM RNA pool, 1 h, 4 C; TDP-43 5, 50, 500 nM; high values mean tight binding
Settings: protein: recombinant; tags: SBP (GST cleaved off with PreScission; pGEX-GST-SBP)
How it was run: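 In 25 mM Tris-HCl, 150 mM KCl, 3 mM MgCl2, BSA and SUPERase IN, 500 nM of an in vitro-transcribed 260-nt 3′ UTR oligo pool was incubated for 1 h at 4 °C with SBP-tagged TDP-43 (5, 50 or 500 nM) captured on streptavidin beads. RNA remaining after washes was biotin-eluted, reverse transcribed, PCR-amplified and sequenced. Binding, R, is the bound-sample abundance of each oligo, normalized to mapped reads, divided by its abundance in input. Each duplicate used a separate, independent protein batch.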

TDP-43, sequence (Q13148 whole entry): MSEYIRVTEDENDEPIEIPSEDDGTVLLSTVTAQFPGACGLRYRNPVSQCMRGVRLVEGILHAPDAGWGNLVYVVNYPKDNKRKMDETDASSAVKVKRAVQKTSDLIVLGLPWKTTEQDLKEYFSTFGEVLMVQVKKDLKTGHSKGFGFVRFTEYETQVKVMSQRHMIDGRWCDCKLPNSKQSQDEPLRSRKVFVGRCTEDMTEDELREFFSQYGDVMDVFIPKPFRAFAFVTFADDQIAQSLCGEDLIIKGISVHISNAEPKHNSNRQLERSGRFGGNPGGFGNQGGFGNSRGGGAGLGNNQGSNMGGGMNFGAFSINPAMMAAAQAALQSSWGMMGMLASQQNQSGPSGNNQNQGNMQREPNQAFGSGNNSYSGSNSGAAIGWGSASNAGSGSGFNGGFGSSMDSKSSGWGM

Binder | binding signal
B1 | 0.553 R (bound/input frequency ratio)
B2 | 0.69 R (bound/input frequency ratio)
B3 | 0.821 R (bound/input frequency ratio)
B4 | 4.46 R (bound/input frequency ratio)
B5 | 4.7 R (bound/input frequency ratio)
B6 | 5.83 R (bound/input frequency ratio)
B7 | 6.08 R (bound/input frequency ratio)
B8 | 5.79 R (bound/input frequency ratio)
B9 | 6.67 R (bound/input frequency ratio)
B10 | 7.25 R (bound/input frequency ratio)
B11 | 4.83 R (bound/input frequency ratio)
B12 | 4.21 R (bound/input frequency ratio)
B13 | 7.19 R (bound/input frequency ratio)
B14 | 4.63 R (bound/input frequency ratio)
B15 | 7.64 R (bound/input frequency ratio)
